# Hits are enriched below; roughly 19% of the tested compounds scored in any of these assays.
# TDP1 cell noCPT = qHTS for Inhibitors of human tyrosyl-DNA phosphodiesterase 1 (TDP1): qHTS in cells in absence of CPT. DT40 Tdp1-/- hTDP1 cells, no CPT, ATP luminescence, 48 h. Potency, µM (top dose mostly 46.2 µM), for inactives: top-dose activity change, negative = growth inhibition, most hits filed as inhibitors. 420,000 tested, 15% active; also: potency is read from the fitted curve at half-maximal effect; nearly all actives have a fitted effect of over 55% in size
#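 Growth of hTDP1-complemented DT40 Tdp1-knockout cells is measured by ATP luminescence after at least 48 hr compound exposure at 37 °C, with DMSO substituting for the 20 nM CPT used in the parallel screen.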
# IL1B secr inh = inflammasome signaling inhibition, IL-1 beta readout | activity change, % at 57.5 µM | AID 743279 | 360,000 tested, 4.7% active | THP-1 LPS/ATP IL-1B secretion, AlphaLISA, 16 h; stronger effect = lower value; in the data active = activity change below about -50%; inconclusive = mostly about -30% to -49%
#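 Secreted IL-1B measured by AlphaLISA bead assay after 16 h compound exposure of THP-1 cells; compounds (final up to 57.5 uM) added 1 h before LPS (250 ng/mL) and ATP (1.25 mM) stimulation; lower signal means less secretion.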
# TDP1 cell CPT = DT40-hTDP1 cell growth loss with CPT | chicken DT40 Tdp1-/-;hTDP1 cells + 20 nM CPT, ATP luminescence, 48 h | Potency, µM (titrated, usually from 46.2 µM), inactives show top-dose activity change, negative = growth inhibition, most hits filed as inhibitors | 420,000 tested, 12% active | AID 686979; also: potency is read from the fitted curve at half-maximal effect; nearly all actives have a fitted effect of over 55% in size
#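 Cell growth measured by CellTiter-Glo luminescence after a minimum 48 h, 37 C compound exposure with 20 nM CPT in Tdp1-knockout DT40 cells stably expressing hTDP1, seeded 400/well; qHTS titration format.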
# ELG1 DNA repair = inhibitors of ELG1-dependent DNA repair in HEK293T cells; HEK293T ELG1-luciferase reporter, luminescence, 16 h; DNA damage induced by 5-fluorouridine; Potency, µM (highest dose often 46.1 µM), inactives show at the highest dose activity change, negative = inhibition, hits mostly inhibitors; 330,000 tested, 2.3% active; also: potency is read from the fitted curve at half-maximal effect; nearly all actives have a fitted effect of over 55% in size
#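 In this reporter screen, reduction of luminescence relative to DMSO vehicle indicated activity. Compounds and 5-fluorouridine were added together to 2,000 cells per well, incubated for 16 hr at 37 °C, then developed with ONE-Glo.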
# HT1080 IDH1KD tx = kills HT-1080 cells with IDH1 knockdown. HT-1080 IDH1 knockdown viability, ATP luminescence, 48 h. Potency, µM (top dose mostly 46.1 µM), inactives show at the top dose activity, negative = toxicity, actives largely listed as cytotoxic. 360,000 tested, 2% active. AID 686971;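 also: potency is read from the fitted curve at half-maximal effect; 0% = DMSO wells and -100% = cell-free medium wells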
#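 In this qHTS, HT-1080 cells depleted of IDH1 are exposed for 48 h at 37 °C to compound titrations. Toxicity is scored from CellTiter-Glo luminescence, with DMSO as full viability and medium alone as none.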
# HT1080-NT tox = kills 2HG-producing HT-1080-NT fibrosarcoma cells; HT-1080-NT fibrosarcoma viability, CellTiter-Glo ATP luminescence, 48 h; Potency, µM (series often up to 46.1 µM), without a hit: at the highest dose activity, negative = less viability, hits mostly cytotoxic; 360,000 tested, 1.6% active; AID 686970;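 also: NT is the 2HG producing partner of a matched IDH1 knockdown line; potency is read from the fitted curve at half-maximal effect; 0% = DMSO-treated cells and -100% = media-only wells without cells; nearly all actives have a fitted effect of over 55% in size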
#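 Viability of the 2HG-overproducing fibrosarcoma line after 48 hours of compound exposure at 37 degrees C was determined by luminescence with CellTiter-Glo, and concentration-effect curves were then fitted and categorized.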
# The depositor's hits bear a star; u = inconclusive; x = no result shown; [ ] = another dose, or the depositor's remark. Unless noted, calls follow the shape of the dose curve; as a rule, active = well fitted curve in the direction sought with a large enough effect; inconclusive = small, poorly fitted or top-dose-only effect, or another doubt; inactive = no such curve, though single readings can be large; an effect the other way counts as inactive or inconclusive. Unless noted, % is scaled to controls: 0 for no effect and ±100 for the full control effect.
SMILES,TDP1 cell noCPT,IL1B secr inh,TDP1 cell CPT,ELG1 DNA repair,HT1080 IDH1KD tx,HT1080-NT tox
CCn1c(O)c(N=NC(=O)CNC(=O)c2ccccc2F)c2ccccc21,u,0.0,u,-27.8%,u,u
CCOC(=O)N1CCC2(CC1)C(C#N)=C(N)Oc1c2sc2nc(C)cc(C)c12,16.4µM*,-13.8,u,u,u,u
CCOC(=O)N1CCN(C(=O)c2cc(OC)c(OC)c(OC)c2)CC1,10.5%,0.0,-2.5%,-10.9%,-0.6%,-0.6%
CCCc1cc(C(=O)Nc2cc(OC)ccc2OC)cs1,-14.4%,19.2,-10.6%,0.0%,-3.2%,-5.4%
COc1ccc(Cl)cc1NC(=O)CSc1ccc(-c2sc(C)nc2C)nn1,10.3µM*,x,13µM*,x,x,x
CCOc1ccc(NC(=O)CSc2ncc(-c3ccc(F)cc3)n2Cc2ccco2)cc1,u,u,u,16.4µM*,-29.7%,-24.6%
Cc1ccc(CSC2=CS(=O)(=O)c3ccccc3N2)cc1,u,-5.7,u,-5.5%,-19.8%,-18.5%
COc1ccccc1NC(=O)CC(c1cc(OC)c(OC)c(OC)c1)N1Cc2ccccc2C1=O (stereo unspecified),-19.8%,x,-1.7%,x,x,x
C[C@@H]1CCN=C(N)S1,-4.6%,x,-7.5%,x,x,x
CSCCC(NC(=O)COc1ccccc1)C(=O)NCc1cccs1 (stereo unspecified),12.6%,5.6,-3.9%,-5.6%,-1.4%,-3.1%
CCC(Sc1nnc(-c2ccc(OC)c(OC)c2)c(-c2ccc(OC)c(OC)c2)n1)C(=O)NC1CCCC1 (stereo unspecified),u,x,16.4µM*,x,x,x
CC1CCC(NC(=O)c2ccc3c(c2)N(Cc2cccc(Cl)c2)C(=O)c2ccccc2S3=O)CC1 (stereo unspecified),-23.1%,x,-25.9%,x,x,x
COc1cc2c(cc1OC)CN(C(=O)c1ccc(S(=O)(=O)N(C)c3ccccc3)cc1)CC2,14.6µM*,2.3,u,u,-9.2%,u
N#CCN(C(=O)COC(=O)CCCNC(=O)c1ccc(Cl)cc1)c1ccccc1,-27.6%,3.4,-7.2%,7.7%,-2.6%,6.1%
Cn1cc(-c2csc(C(O)c3ccc(F)cc3)n2)cn1 (stereo unspecified),u,36.0,u,x,0.4%,9.3%
COc1ccc2c(c1)c(C(O)CN1CCN(Cc3ccc4c(c3)OCO4)CC1)c(C)n2C (stereo unspecified),23.1µM*,-15.0,u,0.0%,-29.0%,-27.4%
COc1cccc(OCc2cc(C(=O)N3CCC(c4ccncc4)CC3)no2)c1,8.2µM*,-20.0,14.6µM*,u,u,u
Cc1cc(C)nc(-n2nc(C)cc2Nc2ccccc2)n1,5.17µM*,-0.4,2.59µM*,u,-15.0%,-20.3%
Cn1c(=O)n(C)c2cc(NS(=O)(=O)c3ccccc3)c(NCc3ccccc3)cc21,u,x,14.6µM*,x,x,x
O=C(COC(=O)c1ccc(O)cc1O)NC12CC3CC(CC(C3)C1)C2,u,5.0,u,u,-1.6%,0.0%
CCc1cccc(NC(=O)c2coc(=O)c3ccccc23)c1,u,x,-26.0%,x,x,x
CCOC(=O)C1=C(CC)Nc2ccccc2N/C1=N\S(=O)(=O)c1ccc2ccccc2c1,-14.7%,36.7,-19.3%,-16.3%,14.6µM*,18.4µM*
Cc1cc2nc(-c3ccc(Cl)cc3)c(Cc3ccsc3)n2c(C)c1Br,u,18.4,u,x,-6.4%,-2.9%
CC(C)(C)[C@@H]1COC(=O)[C@@H](Cc2ccc(F)cc2)CC/C=C\C[C@@H](CC(=O)N(CCO)Cc2ccccc2)C(=O)N1,u,-18.4,23.1µM*,u,-0.5%,-0.5%
Cc1ccccc1SCC(=O)N1CCN(c2ccc(C(F)(F)F)cn2)CC1,23.1µM*,-92.0*,u,u,-11.9%,-13.3%
SMILES,TDP1 cell noCPT,IL1B secr inh,TDP1 cell CPT,ELG1 DNA repair,HT1080 IDH1KD tx,HT1080-NT tox
Cc1ccc(-c2nnc(Nc3ccc(O)cc3)c3ccccc23)cc1S(=O)(=O)N1CCN(C)CC1,18.4µM*,x,u,x,x,x
Cc1ccc(S(=O)(=O)NN=C2CCc3ccccc32)cc1,u,13.7,-20.1%,x,-10.1%,-1.9%
CCC(C)CNC(=O)c1[nH]c(C(F)(F)F)nc1-c1ccccc1 (stereo unspecified),-3.7%,2.5,-6.0%,x,0.5%,-1.9%
O=C(/C=C/c1ccccc1Cl)c1ccc(O)cc1,14.6µM*,-95.2*,16.4µM*,u,u,-1.6%
CCOC(=O)C1(CCCc2ccccc2)CCN(S(=O)(=O)N(C)C)CC1,u,u,u,-10.9%,-18.2%,-25.9%
COc1cc(C#Cc2c(-c3ccccc3)n(C)c3ccccc23)cc(OC)c1,u,13.5,u,4.4%,-0.1%,-5.4%
Cc1ccc2c(=O)c(C(=O)c3ccccc3)cn(CC(=O)Nc3ccc4c(c3)OCCO4)c2n1,-10.9%,x,u,x,x,x
Cc1ccc2nc(C(C)(C)C)c(Cc3cccc(Cl)c3)n2c1,18.4µM*,11.0,16.4µM*,x,u,16.4µM*
COc1ccc(-c2cn[nH]c2-c2ccc(OCc3ccccc3F)cc2O)cc1OC,11.6µM*,u,29.1µM*,u,18.4µM*,29.1µM*
CCCNC(=O)C1CCC(Cn2c(=O)c3sccc3n(CC(=O)N3CCC(C)CC3)c2=O)CC1 (stereo unspecified),-21.6%,x,-9.3%,x,x,x
Cc1cc(C)cc(N2C(N)=NC(N)=NC2c2ccccc2F)c1 (stereo unspecified),0.651µM*,-27.8,u,-16.2%,u,-6.7%
CCN(c1ccccc1)S(=O)(=O)c1cccc(C(=O)NCC(c2ccco2)N2CCCCC2)c1 (stereo unspecified),16.4µM*,-55.0*,u,x,u,-27.0%
O=C(O)c1ccccc1NC(=O)C1CCN(S(=O)(=O)c2ccc3c(c2)OCCO3)CC1,-24.8%,17.8,8.0%,x,0.2%,1.3%
CS(=O)(=O)c1ccc(-c2ccc3c(c2)CC(CNC(=O)C2(N4CCOCC4)CCCCC2)O3)cc1 (stereo unspecified),16.4µM*,x,-13.2%[9.04 µM],x,x,x
